Assay [1] in a line: qHTS assay to identify small molecule phospholipidosis (PLD) inducers (AID 1259344; active means well fitted curve in the direction sought with a large enough effect; an effect the other way counts as inactive or inconclusive). Put shortly:
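Quantitative HTS in HepG2: compound plus LipidTOX Red dye for 24 h, paraformaldehyde fixation with Hoechst 33342, widefield high-content imaging; amiodarone as positive and DMSO as negative control.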
For orientation: Quantitative high-throughput screening tests each substance at several concentrations.

Assay [2] is described as follows: qHTS assay to identify small molecule HDAC inhibitors (AID 1259364).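 Further: wild-type HCT-116 cells with endogenous class I/II HDAC activity; top concentration of the series differs between compounds; nearly all actives have a fitted effect of over 45% in size.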 In a few lines:
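Read-out: luminescence of HDAC-Glo I/II reagent, 30 min RT, reflecting class I/II deacetylase activity in whole HCT-116 cells pre-exposed 2 h to DMSO-dissolved compounds.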

The nature of assay [3]: qHTS assay to identify small molecule HDAC inhibitors - cell viability counter screen (AID 1259365). Further: nearly all actives have a fitted effect of over 50% in size. Further: potency means the concentration at half of the fitted maximal effect. Put shortly: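 Wild-type HCT-116 cells were seeded at 1,500 per well, incubated overnight at 37 C, then exposed to compounds in DMSO for 2hr. Viability was read by CellTiter-Glo luminescence after 30min at room temperature.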
Assay [4] can be described thus: qHTS assay to identify small molecule agonists of the sonic hedgehog signaling (Shh) pathway - cell viability counter screen (AID 1259366). Further: potency means the concentration at half of the fitted maximal effect; nearly all actives have a fitted effect of over 50% in size. Put shortly:
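NIH/3T3-derived 3T3 Gli1-Luc cells (stable Gli1-responsive firefly luciferase reporter) were seeded, rested 4 hr at 37 C/5% CO2, then exposed to compounds in DMSO for 24 hr; viability was read by CellTiter-Fluor fluorescence in the same wells.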

The nature of assay [5]: qHTS assay to identify small molecule antagonists of the sonic hedgehog signaling (Shh) pathway - cell viability counter screen (AID 1259367). Further: potency means the concentration at half of the fitted maximal effect; nearly all actives have a fitted effect of over 55% in size. In a few lines: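 Seed 3T3 Gli1-Luc cells at 2,000 per well; incubate 4 hr; add compound in DMSO, then conditioned medium; incubate at 37C with 5% CO2; add CellTiter-Fluor after 23 hr; read fluorescence 1 hr later.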
The nature of assay [6]: qHTS assay to identify small molecule agonists of the sonic hedgehog signaling (Shh) pathway (AID 1259368; calls by dose curve; further: series mostly up to about 92 µM; nearly all actives have a fitted effect of over 15% in size). Put shortly: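 A Gli1 transcriptional response element controlled firefly luciferase in 3T3Gli1-Luc cells. Compounds and a positive control were added 4 hr after plating, and cells were incubated a further 24 hr at 37 C before luminescence detection.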
Assay [7] can be described thus: qHTS assay to identify small molecule antagonists of the sonic hedgehog signaling (Shh) pathway (AID 1259369; calls by dose curve; further: nearly all actives have a fitted effect of over 45% in size; further: potency means the concentration at half of the fitted maximal effect). Put shortly:
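For antagonist detection, the reporter line received test compounds together with conditioned medium, incubated 24hr at 37 C, 5% CO2, then luminescence was recorded following 30min room-temperature luciferase reagent incubation.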

Assay [8] in a line: qHTS assay to identify small molecule agonists of the androgen receptor (AR) signaling pathway in the presence of an antagonist - cell viability counter screen (AID 1259379). Further: potency means the concentration at half of the fitted maximal effect; nearly all actives have a fitted effect of over 25% in size. Put shortly: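 Seed MDA-kb2 at 3,000 cells/well; incubate 5 hr, 37C, 0% CO2. Add nilutamide to 3.0uM final, then pin compounds at 15 concentrations. Incubate 16 hr. Add CellTiter-Fluor at 15 hr, read fluorescence after 1 hr.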

Assay [9] in a line: qHTS assay to identify small molecule agonists of the estrogen receptor beta (ER-beta) signaling pathway - cell viability counter screen (AID 1259380). Further: potency means the concentration at half of the fitted maximal effect; nearly all actives have a fitted effect of over 30% in size. Put shortly: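 CellTiter-Glo read, 30 min RT, same wells as bla assay; cells ER-beta-UAS-bla HEK293T; 16 hr compound, 37C; medium 2% charcoal-stripped FBS.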
Assay [10] can be described thus: qHTS assay to identify small molecule antagonists of the estrogen receptor beta (ER-beta) signaling pathway - cell viability counter screen (AID 1259382). Further: potency means the concentration at half of the fitted maximal effect; nearly all actives have a fitted effect of over 55% in size. In a few lines: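 In this multiplexed counter screen, cells were seeded at 2,000 per well in medium with 2% charcoal-stripped FBS and incubated 6 hr before compound and 1nM final E2 were added. Sixteen hours later, ATP-based luminescence reported viability.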

Assay [11] can be described thus: qHTS assay to identify small molecule agonists or antagonists of the thyroid stimulating hormone receptor (TSHR) signaling pathway - wild type cell line counter screen (AID 1259384; calls by dose curve). Put shortly: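 Wild-type Hek293 cells, 800/well, 18 h at 37C, then compound with Ro20-1724 for 30 min RT. cAMP by HTRF (cAMP-d2/anti-cAMP cryptate), 1 h RT, fluorescence read. 15 concentrations, triplicates.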

Assay [12] deals with Thyrotropin receptor (Homo sapiens) (UniProt P16473). Kind of assay: qHTS assay to identify small molecule antagonists of the thyroid stimulating hormone receptor (TSHR) signaling pathway (AID 1259385; calls by dose curve; further: nearly all actives have a fitted effect of over 20% in size; further: potency means the concentration at half of the fitted maximal effect). Put shortly:
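TSHR-HEK293 cells (800/well) plated 18 h, then compounds with Ro20-1724 and TSH at 1.5 ng/mL final, 30 min at room temperature. cAMP quantified by HTRF (cAMP-d2/anti-cAMP-cryptate, 1 h); 15 concentrations in triplicate.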

Assay [13] has as its target Androgen receptor (Homo sapiens) (UniProt P10275). Kind of assay: qHTS assay to identify small molecule antagonists of the androgen receptor (AR) signaling pathway using the MDA cell line in the presence of 0.5 nM R1881 (AID 1259243). Further: nearly all actives have a fitted effect of over 50% in size. Further: potency means the concentration at half of the fitted maximal effect. In a few lines: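 Reporter cells cultured without CO2 receive test chemicals, then 0.5 nM R1881 final; after 16 hr at 37C, ONE-Glo is added and light output recorded.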

Assay [14] has the same target. In words: qHTS assay to identify small molecule agonists of the androgen receptor (AR) signaling pathway in the presence of an antagonist (AID 1259381; calls by dose curve; further: nearly all actives have a fitted effect of over 15% in size; further: potency means the concentration at half of the fitted maximal effect). In a few lines:
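Test compounds at 15 concentrations were incubated for 16hr with MDA-kb2 reporter cells in presence of 3.0uM nilutamide (final). Signal: ONE-Glo luciferase luminescence.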

The target in assay [15] is Estrogen receptor (Homo sapiens) (UniProt P03372). In words: qHTS assay to identify small molecule agonists of the estrogen receptor alpha (ER-alpha) signaling pathway in the presence of an antagonist (AID 1259383; calls by dose curve; further: top concentration of the series differs between compounds; nearly all actives have a fitted effect of over 15% in size). Put shortly: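 Stably transfected VM7Luc4E2 reporter cells, kept 5 days in charcoal-stripped serum, received ICI-182,780 at 10.0nM final before compound addition. Following 22hr incubation at 37C and 5% CO2, luciferase signal was read by luminescence.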
Estrogen receptor (Homo sapiens), sequence (P03372 whole entry, looked up): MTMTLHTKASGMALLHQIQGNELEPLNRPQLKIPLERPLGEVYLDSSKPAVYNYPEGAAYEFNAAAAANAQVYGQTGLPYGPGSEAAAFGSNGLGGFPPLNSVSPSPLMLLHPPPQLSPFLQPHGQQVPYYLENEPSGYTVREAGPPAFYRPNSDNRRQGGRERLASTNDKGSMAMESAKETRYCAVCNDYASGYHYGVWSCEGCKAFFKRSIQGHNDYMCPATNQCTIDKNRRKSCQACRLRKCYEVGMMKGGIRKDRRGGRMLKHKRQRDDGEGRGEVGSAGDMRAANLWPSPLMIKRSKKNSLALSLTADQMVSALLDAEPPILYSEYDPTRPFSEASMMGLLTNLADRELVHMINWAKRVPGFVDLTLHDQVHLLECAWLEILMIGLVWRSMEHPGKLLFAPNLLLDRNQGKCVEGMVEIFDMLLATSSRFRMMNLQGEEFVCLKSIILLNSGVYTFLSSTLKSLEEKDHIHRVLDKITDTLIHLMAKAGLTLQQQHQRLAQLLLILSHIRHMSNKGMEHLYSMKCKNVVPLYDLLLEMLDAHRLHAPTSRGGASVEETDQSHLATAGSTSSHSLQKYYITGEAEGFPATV

The target is the same in assay [16]. Kind of assay: qHTS assay to identify small molecule antagonists of the estrogen receptor alpha (ER-alpha) signaling pathway using the BG1 cell line in the presence of 0.1 nM 17-beta-estradiol (AID 1259244). Further: potency means the concentration at half of the fitted maximal effect; nearly all actives have a fitted effect of over 50% in size. Put shortly: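 Estradiol at 0.1 nM (final) stimulates the endogenous ER-alpha of VM7Luc4E2 cells carrying an ERE-driven luciferase; compounds are co-incubated 22 h at 37C and luciferase output quantified by luminescence.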

Results filed as inconclusive are left out. Calls of active or inactive are those of the source. Unless noted, the call rests on the fitted dose curve; in most records, active means well fitted curve in the direction sought with a large enough effect in the repeat runs; inconclusive means weak or mixed curves; inactive means no such curve, though single readings can be large; an effect the other way counts as inactive or inconclusive.

Thyrotropin receptor (Homo sapiens), sequence (P16473 whole entry, looked up): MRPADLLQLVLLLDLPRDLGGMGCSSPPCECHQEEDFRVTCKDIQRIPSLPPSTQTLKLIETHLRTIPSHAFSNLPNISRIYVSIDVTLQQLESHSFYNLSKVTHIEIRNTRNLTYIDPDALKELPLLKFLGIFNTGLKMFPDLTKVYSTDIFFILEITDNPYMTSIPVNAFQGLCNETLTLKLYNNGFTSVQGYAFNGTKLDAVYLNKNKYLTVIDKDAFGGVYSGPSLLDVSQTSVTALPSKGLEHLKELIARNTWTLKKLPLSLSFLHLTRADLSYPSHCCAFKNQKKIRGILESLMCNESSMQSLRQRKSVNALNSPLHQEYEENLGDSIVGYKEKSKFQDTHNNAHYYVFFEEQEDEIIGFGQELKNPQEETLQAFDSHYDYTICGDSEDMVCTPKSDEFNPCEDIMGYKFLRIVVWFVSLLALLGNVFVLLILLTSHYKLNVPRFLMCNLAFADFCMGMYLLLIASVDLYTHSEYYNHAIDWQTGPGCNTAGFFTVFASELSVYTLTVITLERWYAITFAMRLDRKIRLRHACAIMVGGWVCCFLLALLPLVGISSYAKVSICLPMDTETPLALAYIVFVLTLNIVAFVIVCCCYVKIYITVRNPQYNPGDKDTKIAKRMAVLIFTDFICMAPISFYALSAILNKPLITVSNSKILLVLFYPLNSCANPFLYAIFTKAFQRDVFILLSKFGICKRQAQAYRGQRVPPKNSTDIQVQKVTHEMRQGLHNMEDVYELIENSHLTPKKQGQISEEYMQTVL
Androgen receptor (Homo sapiens), sequence (P10275 whole entry, looked up): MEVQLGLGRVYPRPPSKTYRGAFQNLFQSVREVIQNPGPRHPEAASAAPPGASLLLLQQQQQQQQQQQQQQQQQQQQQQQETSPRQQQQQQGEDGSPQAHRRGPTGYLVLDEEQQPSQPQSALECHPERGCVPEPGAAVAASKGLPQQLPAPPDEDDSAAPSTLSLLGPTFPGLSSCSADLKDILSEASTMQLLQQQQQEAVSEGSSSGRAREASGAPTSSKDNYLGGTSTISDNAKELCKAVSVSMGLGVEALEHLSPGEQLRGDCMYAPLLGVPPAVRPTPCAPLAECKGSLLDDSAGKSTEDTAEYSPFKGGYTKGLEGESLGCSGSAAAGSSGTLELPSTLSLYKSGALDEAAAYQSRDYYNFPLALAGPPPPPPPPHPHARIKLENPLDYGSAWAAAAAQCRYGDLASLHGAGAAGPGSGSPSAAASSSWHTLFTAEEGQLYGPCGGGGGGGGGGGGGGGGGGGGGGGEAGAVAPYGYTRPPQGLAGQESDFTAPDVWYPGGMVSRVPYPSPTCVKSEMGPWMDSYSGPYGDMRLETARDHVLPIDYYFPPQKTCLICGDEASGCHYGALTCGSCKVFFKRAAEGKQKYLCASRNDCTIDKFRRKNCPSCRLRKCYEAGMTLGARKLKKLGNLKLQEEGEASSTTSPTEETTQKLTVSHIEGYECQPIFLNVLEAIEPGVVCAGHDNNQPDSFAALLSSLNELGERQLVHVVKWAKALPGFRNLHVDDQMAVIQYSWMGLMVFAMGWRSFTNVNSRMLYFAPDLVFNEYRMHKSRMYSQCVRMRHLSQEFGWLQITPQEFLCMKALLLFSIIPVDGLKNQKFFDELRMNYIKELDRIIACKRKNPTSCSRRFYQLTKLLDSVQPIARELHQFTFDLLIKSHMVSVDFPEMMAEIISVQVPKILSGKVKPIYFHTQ

Take `CCCCc1oc2ccc(NS(C)(=O)=O)cc2c1C(=O)c1ccc(OCCCN(CCCC)CCCC)cc1`: the Potency result in assay [1], in [2], in assay [3] and in assay [6] was “inactive” throughout. Moreover, the Potency in assay [4] was 21.1 µM (active); in [5], 26.6 µM (active); in [7], 2.98 µM (active); in assay [8] it was 21.1 µM (active); in [9], 11.9 µM (active); in assay [10], 10.6 µM (active). Moreover, the Potency in assay [12] is 29.8 µM (active). For the same compound, the compound was classed as inactive in assay [11].
With `CC/C(=C(\c1ccc(O)cc1)c1ccc(OCCN(C)C)cc1)c1ccccc1`, the Potency in assay [13] was 61.3 µM (active); in [4] it was 21.7 µM (active); in assay [5], 30.7 µM (active); in [7], 9.71 µM (active); in [8] it was 61.3 µM (active); in assay [9], 24.4 µM (active). Moreover, the Potency in [10] was 27.4 µM (active). In addition, the Potency result in assay [2], in assay [6] and in assay [14] was “inactive” throughout. Further, in [11], the call was inactive.
As to `Cc1cc(O)c(C(C)(C)C)cc1Sc1cc(C(C)(C)C)c(O)cc1C`, the Potency in [13] is 24.3 µM (active); in assay [3], 61 µM (active); in assay [4], 19.3 µM (active); in [5] it was 19.3 µM (active); in assay [7], 9.67 µM (active); in [8], 30.6 µM (active). The Potency was 19.3 µM (active) in [9] and 24.3 µM (active) in [10]. Moreover, the Potency result in assay [2], in assay [6], in assay [14] and in assay [15] was “inactive” in each case. Moreover, the call in assay [11] was inactive.
As for `CC(C)(C)CC(C)(C)c1ccc(O)c(Cc2ccc(Cl)cc2Cl)c1`, the Potency in [13] is 29.8 µM (active); in [16], 33.5 µM (active); in [9] it was 11.9 µM (active); in assay [10], 29.8 µM (active). The Potency result in assay [1], in assay [2], in assay [6], in assay [14], in assay [15] and in assay [12] was “inactive” in each case. The outcome in [11] was inactive.
Regarding `CCCCCCCCCCCC(=O)NCCCN(C)C`, the Potency in assay [13] was 68.6 µM (active); in assay [7] it was 19.3 µM (active); in [9] it was 54.5 µM (active); in assay [10], 54.5 µM (active); in assay [12] it was 61.1 µM (active). Besides, the Potency entry in assay [2], in assay [3], in assay [6], in assay [14] and in [15] was “inactive” in each case. For the same compound, the outcome in assay [11] was inactive.
Turning to `Nc1ccc2c3c(cccc13)-c1ccccc1-2`, the Potency entry in assay [13], in assay [2], in assay [3], in assay [6] and in assay [7] was “inactive” throughout. The Potency in assay [9], in assay [14] and in assay [10] was 49.1 µM (active) each time. For the same compound, the compound was called inactive in [11].

The record behind these values is PubChem BioAssay (Tox21).
